# From PubChem BioAssay (NCI)
# This is part of a sample that, as a whole, favours compounds with a hit. Of some 79,000 tested, about 15% had one in any assay. A number with no mark means an inactive call. The source made the active and inactive calls. Cut-off read from the data, not from the text of the source: active = growth inhibition above about 70%; inactive = the rest.
# Test: NCI Yeast Anticancer Drug Screen. Data for the cln2 rad14 strain (AID 165);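 note: 0% = growth equal to vehicle treated cultures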
# Conditions: S. cerevisiae cln2 rad14 strain, hits give high values
# Description: Growth inhibition of yeast strains with defined genetic alterations is measured as a screen for potential anti-cancer activity. Selected strains with alterations in DNA damage repair or cell cycle control were exposed to compounds and growth inhibition was measured relative to vehicle treated controls. The strain used in this assay is cln2 rad14
# [1] = at 5.0 µM (retest, dose inferred, filed as 0.5)
# [2] = at 50.0 µM (retest, dose inferred, filed as 5.0)
Structure (SMILES),growth inhibition [1] [%],growth inhibition [2],growth inhibition (at 50.0 µM) [%]
CC(C(=O)O)c1cn(Cc2ccccc2)c2ccccc12 (configuration not stated),6,85% (active),-8.85
O=[N+]([O-])c1ccc(-n2ncc3cccnc32)c([N+](=O)[O-])c1,-1,98% (active),46.9
Cc1ccc2nc(C[n+]3ccc4ccccc4c3)ccc2c1,-5,5%,-1.8
CSc1ncnc2ncn(C3OC(CO)C(O)C3O)c12 (configuration not stated),2,-3%,53
CC1=NN(C(=O)c2ccc(Cl)cc2)C(=O)C1N=Nc1ccc(S(=O)(=O)Nc2ncccn2)cc1 (configuration not stated),-6,2%,19.4
O=C(O)c1ccc(/C=C2\COc3ccccc3C2=O)cc1,5,80% (active),52.8
NC(N)=N/N=C/c1ccc([N+](=O)[O-])o1,3,7%,25.2
CC(C)(C)C(=O)/C=C/c1ccc2ccccc2n1,-66,-75%,8.6
Cc1cccc(Nc2c3c(nc4ccccc24)CCCCC3)c1,-3,53%,66.9
CC(=O)OC1(c2ccccc2)N=C(c2ccccc2)N=C1c1ccccc1 (configuration not stated),13,28%,38.3
CSC(SC)(C(=O)O)c1cc(-c2c(Cl)cccc2Cl)no1,-1,-5%,17.1
CC1=C(C(=O)Nc2cc(O)ccc2O)C(c2cccc([N+](=O)[O-])c2)C(C(=O)Nc2cc(O)ccc2O)=C(C)N1,-5,12%,46.8
O=C(O)C1C(C(=O)O)C23CC2(C(=O)O)C2(C(=O)O)CCC3=C3CCCC312 (configuration not stated),-21,99% (active),19.4
C1=NCCN=Cc2ccccc2NCCNc2ccccc21,15,23%,53.5
